Laboratory results: PubChem BioAssay
Active and inactive are the calls of the source.

Legend:
[1] = E. coli DRC41 culture turbidity changes, primary screen, E. coli filamentation inducer project, strain DRC41, OD650, 48 h (AID 1152);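 further: E. coli MC1000 strain DRC41 lacking acrAB efflux pump and sulA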; details: E. coli DRC41 (acrAB sulA), higher = more signal, called active from +8 up or from −8 down
[2] = small-molecule binders of probe aLefty1, primary screen, biochemical, small-molecule microarray, 635/667 nm fluorescence (AID 1153); details: higher = more signal;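 further: score merges spot fluorescence with signal-to-noise ratio from the scanned slide images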
[3] = PSAC antagonists in infected red cells, primary screen, cell-based, P. falciparum Indochina, OD700, 1 h (AID 1154); details: P. falciparum Indochina infected RBC osmotic lysis, higher = more signal, called active from +8 up or from −8 down
[4] = PSAC antagonists in infected red cells, primary screen, cell-based, P. falciparum Indochina, OD700, 2 h (AID 1155);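 further: lysis reports solute entry through the parasite surface anion channel PSAC; channel blockers reduce lysis of infected cells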; details: P. falciparum Indochina infected erythrocytes, osmotic lysis OD700; higher = more signal, called active from +8 up or from −8 down
[5] = osmotic lysis modulators in infected erythrocytes, primary screen, PSAC antagonist project, cell-based, P. falciparum Indochina, OD700, 3 h (AID 1156); details: higher = more signal, called active from +8 up or from −8 down
[6] = PSAC antagonists in infected red cells, primary screen, cell-based, P. falciparum Indochina, OD700, 18 h (AID 1157); details: P. falciparum Indochina infected erythrocytes, osmotic lysis OD700, 18 h; higher = more signal, called active from +8 up or from −8 down
[7] = modulators of S6 phosphorylation in cells, primary screen, cell-based, A549, cytoblot, luminescence, serum-stimulated (AID 1158); details: A549 phospho-S6 cytoblot, 5 h, higher = more signal;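 further: serum-stimulated A549 lung adenocarcinoma cells; signal is phosphorylated S6 detected by cytoblot immunostaining with HRP secondary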
[8] = target: NADPH oxidase 2 (Homo sapiens) (UniProt P04839); test: NOX2-dependent H2O2 signal modulators, primary screen, NOX inhibitor project, cell-based, HEK293-NOX2, PMA-stimulated, Amplex Red fluorescence (AID 1159); details: 45 min, higher = more signal, called active from +8 up or from −8 down; further: test concentration not given here
Chain of NADPH oxidase 2 (Homo sapiens) (P04839 whole entry, looked up): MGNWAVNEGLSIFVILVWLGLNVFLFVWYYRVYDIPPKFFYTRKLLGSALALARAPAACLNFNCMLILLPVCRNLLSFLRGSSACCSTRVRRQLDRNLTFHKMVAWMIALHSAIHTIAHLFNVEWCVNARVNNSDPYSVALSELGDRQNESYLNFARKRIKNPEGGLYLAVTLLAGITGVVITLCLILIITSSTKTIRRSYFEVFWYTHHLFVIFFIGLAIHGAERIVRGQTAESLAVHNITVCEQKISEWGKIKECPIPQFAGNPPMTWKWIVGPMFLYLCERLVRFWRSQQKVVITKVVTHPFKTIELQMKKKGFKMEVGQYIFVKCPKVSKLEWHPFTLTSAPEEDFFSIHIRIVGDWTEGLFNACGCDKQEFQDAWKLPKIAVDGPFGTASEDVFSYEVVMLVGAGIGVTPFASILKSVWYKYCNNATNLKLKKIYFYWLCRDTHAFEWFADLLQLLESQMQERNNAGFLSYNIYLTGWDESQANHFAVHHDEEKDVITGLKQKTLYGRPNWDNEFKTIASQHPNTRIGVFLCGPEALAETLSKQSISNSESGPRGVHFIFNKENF

[9] = target: NADPH oxidase 4 (Homo sapiens) (UniProt Q9NPH5); test: NOX4-dependent H2O2 signal modulators, primary screen, NOX inhibitor project, cell-based, HEK293-NOX4, tetracycline-induced, Amplex Red fluorescence (AID 1160); details: 45 min, higher = more signal, called active from +8 up or from −8 down
Chain of NADPH oxidase 4 (Homo sapiens) (Q9NPH5 whole entry, looked up): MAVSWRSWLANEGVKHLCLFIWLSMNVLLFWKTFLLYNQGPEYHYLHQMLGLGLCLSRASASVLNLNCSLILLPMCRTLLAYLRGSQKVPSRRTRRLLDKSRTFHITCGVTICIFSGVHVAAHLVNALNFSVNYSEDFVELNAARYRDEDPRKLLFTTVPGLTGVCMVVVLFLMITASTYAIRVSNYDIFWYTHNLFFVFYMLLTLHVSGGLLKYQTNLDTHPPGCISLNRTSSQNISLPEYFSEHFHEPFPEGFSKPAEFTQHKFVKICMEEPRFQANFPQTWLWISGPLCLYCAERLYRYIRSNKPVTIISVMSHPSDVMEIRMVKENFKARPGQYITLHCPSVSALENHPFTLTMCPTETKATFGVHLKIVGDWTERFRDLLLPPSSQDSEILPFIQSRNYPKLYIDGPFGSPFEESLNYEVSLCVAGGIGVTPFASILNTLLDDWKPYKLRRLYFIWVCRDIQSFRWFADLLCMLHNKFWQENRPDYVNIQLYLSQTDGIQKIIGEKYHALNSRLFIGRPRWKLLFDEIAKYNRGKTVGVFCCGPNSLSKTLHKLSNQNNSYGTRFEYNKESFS

[10] = target: NADPH oxidase 5 (Homo sapiens) (UniProt Q96PH1); test: NOX5-dependent H2O2 signal modulators, primary screen, NOX inhibitor project, cell-based, HEK293-NOX5, Amplex Red fluorescence (AID 1161); details: HEK293-NOX5, ionomycin, 45 min, higher = more signal
Chain of NADPH oxidase 5 (Homo sapiens) (Q96PH1 whole entry, looked up): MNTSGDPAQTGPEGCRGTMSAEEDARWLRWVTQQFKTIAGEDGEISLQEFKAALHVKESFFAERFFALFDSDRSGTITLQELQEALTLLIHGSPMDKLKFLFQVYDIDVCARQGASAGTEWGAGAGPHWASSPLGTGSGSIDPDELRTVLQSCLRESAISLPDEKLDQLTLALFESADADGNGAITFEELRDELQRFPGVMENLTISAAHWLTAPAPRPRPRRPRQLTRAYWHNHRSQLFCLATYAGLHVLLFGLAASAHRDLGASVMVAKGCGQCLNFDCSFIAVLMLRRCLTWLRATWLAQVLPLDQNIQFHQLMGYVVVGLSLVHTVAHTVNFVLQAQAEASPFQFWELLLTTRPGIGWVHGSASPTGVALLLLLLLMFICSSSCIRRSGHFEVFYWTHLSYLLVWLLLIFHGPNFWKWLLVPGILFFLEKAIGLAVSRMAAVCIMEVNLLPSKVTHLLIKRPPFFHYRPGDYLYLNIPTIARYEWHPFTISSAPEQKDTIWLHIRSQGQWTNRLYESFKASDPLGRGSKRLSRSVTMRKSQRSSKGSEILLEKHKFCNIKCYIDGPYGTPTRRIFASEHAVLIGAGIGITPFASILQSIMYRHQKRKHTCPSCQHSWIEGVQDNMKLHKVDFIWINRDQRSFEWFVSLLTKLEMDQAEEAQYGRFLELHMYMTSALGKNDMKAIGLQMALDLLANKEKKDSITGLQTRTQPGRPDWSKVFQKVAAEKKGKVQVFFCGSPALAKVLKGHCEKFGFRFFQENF

| SMILES | z-score [1] | composite z-score [2] | z-score [3] | z-score [4] | z-score [5] | z-score [6] | z-score [7] | z-score [8] | z-score [9] | z-score [10] |
| --- | --- | --- | --- | --- | --- | --- | --- | --- | --- | --- |
| Cc1ccc(S(=O)(=O)N[C@@H]2COC(=O)[C@H](C)COC(=O)CC=C[C@H]2C)cc1 | -0.786 (inactive) | -0.0493 | 0.345 (inactive) | 0.408 (inactive) | 0.563 (inactive) | -0.0893 (inactive) | -0.648 | -0.108 (inactive) | 0.174 (inactive) | 0.343 |
| C[C@H](c1ccccc1)N1C(=O)[C@H]2[C@H]3[C@H](O)[C@H](O)CC(=O)[C@@H]3CC[C@H]2C1=O | -0.228 (inactive) | 0.173 | 0.12 (inactive) | 0.321 (inactive) | 0.151 (inactive) | -0.12 (inactive) | -0.448 | 0.292 (inactive) | -0.112 (inactive) | -0.092 |
| O=C(NN=C1C[C@@H](O)[C@@H](O)[C@@H]2[C@@H]3C(=O)N(c4ccc(F)cc4F)C(=O)[C@@H]3CC[C@@H]12)OCc1ccccc1 | 0.113 (inactive) | 0.0536 | 3.79 (inactive) | 0.326 (inactive) | -0.479 (inactive) | 0.0094 (inactive) | -0.849 | 1.56 (inactive) | 0.882 (inactive) | 0.0449 |
| CC(C)(C)N1CC=CC23O[C@@H]4C=CCCOC(=O)C4[C@H]2C(=O)N(CCCCCO)[C@@H]3C1=O (stereo not given in full) | 0.499 (inactive) | 0.0919 | 1.03 (inactive) | 0.396 (inactive) | 1.98 (inactive) | 0.159 (inactive) | -0.186 | 1.26 (inactive) | 0.385 (inactive) | 1.75 |
| COc1cccc([C@@H]2Oc3ccc(Br)cc3C(=O)[C@H]2O)c1 | 0.91 (inactive) | -0.0464 | 20 (active) | 3.35 (inactive) | -0.0836 (inactive) | 0.592 (inactive) | -0.256 | 0.658 (inactive) | -1.89 (inactive) | -0.879 |
| C[C@H](c1ccccc1)N1C(=O)[C@H]2[C@@H]3C(=CC[C@H]2C1=O)C(=O)[C@H]1O[C@H]1[C@H]3O | 0.0931 (inactive) | -0.239 | -0.564 (inactive) | -0.0275 (inactive) | 0.163 (inactive) | -0.0165 (inactive) | -0.836 | -0.76 (inactive) | -0.156 (inactive) | 1.13 |
| CC(C)(C)N1C(=O)[C@H]2[C@H]3[C@H](O)[C@H](O)CC(=NOCc4ccccc4)[C@@H]3CC[C@H]2C1=O | 0.831 (inactive) | -0.0162 | 0.464 (inactive) | -1.53 (inactive) | 0.877 (inactive) | -2.27 (inactive) | 0.581 | -1.57 (inactive) | 0.413 (inactive) | 0.791 |
| Cc1cc(C)c(-c2cc([C@H](C)ON=C3[C@H]4CCn5c(=O)n(-c6ccccc6)c(=O)n5[C@H]4[C@H](O)[C@@H]4O[C@H]34)on2)c(C)c1 | -0.0555 (inactive) | 0.218 | 1.43 (inactive) | 0.322 (inactive) | 0.347 (inactive) | 0.391 (inactive) | -0.914 | 0.0599 (inactive) | 0.68 (inactive) | -0.114 |
| O=C1CCCC2OC12C(O)CCc1ccccc1 (stereo not given) | 0.508 (inactive) | -0.541 | -0.272 (inactive) | -0.521 (inactive) | -0.0749 (inactive) | -0.169 (inactive) | 0.172 | 0.504 (inactive) | -0.142 (inactive) | 0.0429 |
| O=C1C[C@@H](O)[C@@H](O)[C@@H]2[C@@H]3C(=O)N(c4ccc(F)cc4F)C(=O)[C@@H]3CC[C@@H]12 | -0.349 (inactive) | -0.101 | -0.571 (inactive) | -0.0709 (inactive) | -0.659 (inactive) | -0.408 (inactive) | -0.0159 | -2.64 (inactive) | 0.473 (inactive) | -0.457 |
| C=CC[C@@H]1C=C[C@H](ON=C(C)CCN2CCc3nc(CC)c(CC)cc3C2)[C@@H](CO)O1 | 0.31 (inactive) | 0.288 | 2.65 (inactive) | 0.37 (inactive) | 0.412 (inactive) | 0.294 (inactive) | -1.15 | -1.24 (inactive) | 0.492 (inactive) | 1.82 |
| CO[C@@H]1COC(=O)CC=C[C@@H](C)[C@@H]2C=C[C@@H](O)[C@@H](COC(=O)CC=C[C@H]1C)O2 | 0.301 (inactive) | -0.012 | 0.118 (inactive) | -1.35 (inactive) | -1.66 (inactive) | -1.73 (inactive) | 0.805 | -0.0926 (inactive) | 0.492 (inactive) | 0.957 |
| COC(=O)[C@H](C)NC(=O)CCC1CC(OC(=O)NCc2ccc3c(c2)OCO3)CC2(CCCC(COC(=O)NCCOc3ccccc3)O2)O1 (stereo not given in full) | -0.638 (inactive) | -0.414 | -1.1 (inactive) | -0.123 (inactive) | -0.409 (inactive) | -0.323 (inactive) | 1.48 | -0.245 (inactive) | 0.758 (inactive) | 0.214 |
| CN1C(=O)C2C=CC(C(O)c3ccc(Br)cc3)N(N(c3ccccc3)c3ccccc3)C2C1=O (stereo not given) | -1.19 (inactive) | 0.446 | 15.4 (active) | 3.08 (inactive) | 0.948 (inactive) | 1.76 (inactive) | -0.0423 | 1.2 (inactive) | 0.184 (inactive) | 0.24 |
| O=C1[C@H]2[C@H]3[C@H](O)[C@H](O)CC(=NO[C@@H]4O[C@H](CO)[C@@H](O)[C@H](O)[C@H]4O)[C@H]3CC[C@H]2C(=O)N1Cc1ccccc1 | -0.906 (inactive) | 0.0068 | 5.53 (inactive) | 0.117 (inactive) | -0.19 (inactive) | -0.801 (inactive) | 0.705 | -2.63 (inactive) | 0.587 (inactive) | 0.353 |
| CC(CCC(=O)OC[C@H]1O[C@H](C#Cc2ccccc2)C=C[C@@H]1Oc1ccc(C)cc1)=NOC[C@@H](O)COCc1ccco1 | 0.654 (inactive) | -0.839 | 17.7 (active) | 1.77 (inactive) | 0.811 (inactive) | 1.18 (inactive) | 0.63 | -0.0388 (inactive) | 0.811 (inactive) | -0.37 |
| CCOC(=O)CCN1C(=O)[C@H]2[C@H]3[C@H](O)[C@H](O)CC(=NOC[C@@H](O)COCc4ccco4)[C@H]3CC[C@H]2C1=O | -0.923 (inactive) | -0.101 | 0.73 (inactive) | -1.31 (inactive) | 0.318 (inactive) | -2.76 (inactive) | 0.141 | -0.343 (inactive) | 0.0781 (inactive) | -0.498 |
| CCOC(=O)NN=C1C[C@@H](O)[C@@H](O)[C@@H]2[C@@H]3C(=O)N(CC)C(=O)[C@@H]3CC[C@@H]12 | -0.562 (inactive) | 0.0053 | -0.485 (inactive) | -0.246 (inactive) | -0.493 (inactive) | -0.336 (inactive) | 0.123 | -1.43 (inactive) | 0.0593 (inactive) | -0.641 |
| CCCNC(=O)[C@@H]1c2ccccc2C(=O)N(c2ccc(C)cn2)[C@H]1c1ccc(CO)cc1 | -0.292 (inactive) | -0.303 | 1.97 (inactive) | -0.0991 (inactive) | 0.562 (inactive) | 0.0336 (inactive) | 0.214 | 0.114 (inactive) | 0.0822 (inactive) | -0.974 |
| C=CCN1C(=O)[C@]2(O[C@H](CCn3cc(CCO)nn3)[C@@H]([Si](C)(C)c3ccc(OC)cc3)[C@@H]2C)c2cc(N3CCOC3=O)ccc21 | -0.902 (inactive) | 0.0509 | 6.82 (inactive) | 0.536 (inactive) | -0.5 (inactive) | 0.376 (inactive) | 0.199 | 0.111 (inactive) | 3.32 (inactive) | 1.57 |
| COc1ccc(COC(=O)NN=C2C[C@@H](O)[C@@H](O)[C@@H]3[C@@H]4C(=O)N(c5ccc(F)cc5F)C(=O)[C@@H]4CC[C@@H]23)cc1 | 0.0009 (inactive) | 0.235 | 5.54 (inactive) | 0.54 (inactive) | 1.15 (inactive) | 0.302 (inactive) | 0.281 | 1.5 (inactive) | -1.98 (inactive) | -1.12 |
| COCCOC(=O)N1C(=O)[C@@]2(c3cc(C#CC4(O)CCCCCC4)ccc31)[C@H](c1ccc(OCCO)cc1)N1[C@H](c3ccccc3)[C@H](c3ccccc3)OC(=O)[C@H]1[C@@H]2C(=O)NC[C@H](O)c1ccccc1 | 1.02 (inactive) | 0.43 | 2.18 (inactive) | 0.524 (inactive) | 0.735 (inactive) | -0.494 (inactive) | 1.47 | 1.79 (inactive) | 0.858 (inactive) | -1.31 |
| CC(C)[Si]1(C(C)C)O[C@@H](c2ccccc2)c2cc(C3CC3)nc(-c3ccccc3)c21 | -1.02 (inactive) | -0.108 | 1.27 (inactive) | 0.389 (inactive) | -0.0854 (inactive) | -0.0349 (inactive) | 0.19 | -0.305 (inactive) | 0.504 (inactive) | 0.0972 |
| CC(C)[C@@H](OCc1ccccc1)[C@H](C)C=NO[C@H](C)c1cn([C@H](CO)Cc2ccccc2)nn1 | -0.489 (inactive) | -0.448 | -0.146 (inactive) | -1.75 (inactive) | -0.525 (inactive) | -2.28 (inactive) | 1.99 | -2.23 (inactive) | -0.147 (inactive) | -1.41 |
| O=C1[C@H]2[C@H]3[C@H](O)[C@H](O)CC(=NOCc4ccccc4)[C@H]3CC[C@H]2C(=O)N1C[C@@H]1CCCO1 | 0.144 (inactive) | 0.0455 | 5.97 (inactive) | 0.673 (inactive) | -0.0092 (inactive) | 0.479 (inactive) | 0.067 | 0.421 (inactive) | 0.511 (inactive) | -1.46 |
| CCOC(=O)NN=C1C[C@@H](O)[C@@H](O)[C@@H]2[C@@H]3C(=O)N(C(C)(C)C)C(=O)[C@@H]3CC[C@@H]12 | -0.0206 (inactive) | -0.0601 | 0.209 (inactive) | -0.0313 (inactive) | -0.548 (inactive) | 0.0353 (inactive) | -0.12 | 0.5 (inactive) | 1.05 (inactive) | 0.295 |
